The campaign covered roughly 2,300 compounds. About 350 (15%) were called active. No rule for the calls is given here. Only a sample is shown. Entries with a potency or affinity are not part of this list.
Experiment: HepG2 cell cytotoxicity, dose response, cytotoxicity control for non-replicating M. tuberculosis project (AID 489018);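 also: HepG2 human liver cells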
Conditions: series mostly up to 20 µM

Structure (SMILES) | outcome
Cc1ccc2c(c1)c1c3n2CCN=C3CCC1 | inactive
Cc1ccc2[nH]c3c(c2c1)CCCC3NCCO (stereo not drawn) | inactive
O=C(COc1cccc2ccccc12)Nc1nc2ccccc2[nH]1 | inactive
O=C(OCC(=O)N1CCC(c2ccccc2)=N1)c1ccc([N+](=O)[O-])s1 | inactive
Cc1ccc(C(=O)NNC(=S)NC(=O)c2ccc(Cl)cc2)cc1 | inactive
Cc1cc(Br)ccc1OCCCCN1CCC(C)CC1 | inactive
CCCCCOc1ccc(CSC2=NCCN2)cc1[N+](=O)[O-] | inactive
CCOC(=O)CCNC(=O)c1ccc2nc(C3CCCCC3)oc2c1 | inactive
CCOc1ccc(/C=N/OCC(=O)Nc2ccc3c(c2)OCO3)cc1 | inactive
O=C(Cn1cc([N+](=O)[O-])nc1[N+](=O)[O-])N1CCN(c2ccccc2)CC1 | inactive
CC1=NN(C(=O)c2ccc(Cn3nc(C)c(Br)c3C)cc2)C(O)(C(F)(F)F)C1 (stereo not drawn) | inactive
O=C(c1ccccc1[N+](=O)[O-])N1N=C(c2ccccc2)CC1(O)C(F)(F)F (stereo not drawn) | inactive
Cc1ccc(OC(=O)c2ccc(Br)o2)cc1 | inactive
O=C1NCC(O)=C1C=Nc1ccccc1O | inactive
COc1cccc(NC(=O)c2ccc(Cn3cc([N+](=O)[O-])cn3)o2)c1 | inactive
CCc1cccc(OCCCn2ccnc2)c1 | inactive
CCOc1ccc(OCC(=O)Nc2ccc(OC)cc2)cc1 | inactive
Cc1ccc(-c2noc(CCC(=O)Nc3cccc(C#N)c3)n2)cc1 | inactive
Cn1cccc1/C=C1/C(=O)NC(=S)N(Cc2ccc(F)cc2)C1=O | inactive
CCN1/C(=C(\O)c2ccccc2)C(=O)c2ccccc2S1(=O)=O | inactive
Cc1cc(NC(=O)c2ccccc2F)n(-c2nc3ccccc3[nH]2)n1 | inactive
Cc1cc(Nc2ccccc2)n(-c2nc3ccccc3[nH]2)n1 | inactive
Cc1ccc(C(=O)N/N=C\c2ccc(-c3ccc(Cl)cc3)o2)cn1 | inactive
CCN1CSC(=S)N(Cc2ccc(OC)cc2)C1 | inactive

Structure (SMILES) | outcome
COc1cc(/C=N/N(C)C)ccc1OC(=O)c1cccs1 | inactive
O=C(CC1CCCCC1)NCc1ccccc1 | inactive
Cc1ccn2c(NC3CCCC3)c(-c3ccccn3)nc2c1 | inactive
Cc1ccc(C(=O)Nc2nnc(-c3ccncc3)o2)cc1 | inactive
COc1ccc(C(=O)Nc2nnc(-c3ccccc3)o2)cc1OC | inactive
O=C(Nc1nnc(-c2ccc(Cl)cc2)o1)c1ccccc1Br | inactive
COc1cccc(C(=O)Nc2nnc(-c3ccc(F)cc3)o2)c1 | inactive
COc1cccc(C(=O)OCC(=O)Nc2nnc(-c3ccccc3)o2)c1 | inactive
O=C(Nc1nnc(-c2ccc(F)cc2)o1)c1cc(Cl)sc1Cl | inactive
Cc1cccc(C(=O)Nc2nnc(-c3cccnc3)o2)c1 | inactive
COc1cccc(-c2nnc(NC(=O)c3cccc(F)c3)o2)c1 | inactive
O=C1c2cccc3c([N+](=O)[O-])ccc(c23)C(=O)N1c1ccc(Cl)cn1 | inactive
Cc1ccc(OCCCCn2ccnc2)c(Cl)c1 | inactive
O=C(CCNc1cccc(Cl)c1)c1ccco1 | inactive
CSc1ccccc1NC(=O)c1cc(C(C)C)on1 | inactive
COc1ccc(/C=C2\COc3ccccc3C2=O)cc1OC | inactive
COc1cccc(C(=O)OCC(=O)c2ccc(Br)s2)c1OC | inactive
CCCCOC(=O)Cn1c(-c2ccccc2)nc2ccccc2c1=O | inactive
O=C(Nc1ccc(S(=O)(=O)N2CCOCC2)cc1)c1ccc([N+](=O)[O-])s1 | inactive
O=C(Nc1nnc(-c2ccc(Cl)cc2)o1)c1cccc(N2C(=O)CCC2=O)c1 | inactive
O=C(Nc1nnc(-c2ccccc2Cl)o1)c1cccnc1 | inactive
O=C(Nc1nnc(-c2ccccc2Cl)o1)c1ccco1 | inactive
COc1ccc(C(=O)Nc2nnc(C3=COCCO3)o2)cc1 | inactive
COc1ccc(-c2nnc(NC(=O)C3=COCCO3)o2)cc1 | inactive

Structure (SMILES) | outcome
O=C(N/N=C/c1cc([N+](=O)[O-])ccc1O)C12CC3CC(CC(C3)C1)C2 | inactive
CCN1CCN(c2ccc(S(=O)(=O)N3CCCCC3)cc2NC(=O)c2ccc([N+](=O)[O-])o2)CC1 | inactive
O=C(OCc1cccc(F)c1)c1ccc2c(=O)n3c(nc2c1)CCC3 | inactive
CN(C)CC/C=C1/c2ccc(F)cc2Sc2ccc(Cl)cc21 | inactive
O=[N+]([O-])c1cc(-c2nc(-c3ccncc3)no2)cc([N+](=O)[O-])c1 | inactive
O=c1c2cc(Cl)ccc2oc2nc3n(c(=O)c12)CCCS3 | inactive
CC(=O)CC1(OC(C)=O)C(=O)N(C)c2ccccc21 (stereo not drawn) | inactive
O=C(Oc1cccc2cccnc12)c1cccc(-n2cnnn2)c1 | inactive
Oc1ccc(F)c2cccnc12 | inactive
O=C(CCN1CCOCC1)c1ccc(Cl)cc1 | inactive
O=C(Oc1cccc2cccnc12)c1cccc([N+](=O)[O-])c1 | inactive
COc1ccc(/C=N/NC(=O)c2ccncc2)cc1CN1CCOCC1 | inactive
O=C(Oc1cccc2cccnc12)c1ccc2c(c1)OCCO2 | inactive
COc1cc(OC)cc(OC(=O)c2ccc3c(=O)n4c(nc3c2)CCC4)c1 | inactive
COc1cc(NC(=O)N2CCOCC2)cc(OC)c1 | inactive
CCc1ccc(N2NC(=O)/C(=C/C=C/c3ccco3)C2=O)cc1 | inactive
Cc1ccccc1OCCCCc1c(C)n[nH]c1C | inactive
COc1ccc(C(=O)COC(=O)c2ccc(Cl)nc2)c(OC)c1 | inactive
COc1ccc(N2C(=O)NC(=O)/C(=C/c3ccc([N+](=O)[O-])s3)C2=O)cc1 | inactive
CCc1ccc(Cc2cnc(NC(=O)C3=NCCN3)s2)cc1 | inactive
CCCCNC(=O)Cc1ccc(C)cc1 | inactive
COc1cccc2[nH]c3c(Cl)ncnc3c12 | inactive
Cc1ccc(C(=O)Oc2cccc(-n3cnnn3)c2)cc1 | inactive
CCOC(=O)C1(CCc2ccccc2)CCN(Cc2ccccn2)CC1 | inactive

Structure (SMILES) | outcome
O=C(COc1c(Br)cc(Br)c2cccnc12)N1CCCCC1 | inactive
O=C(OCC(=O)N1CCN(c2ccccc2)CC1)c1cnc(Cl)c(Cl)c1 | inactive
Cc1[nH]n2c(=O)c3c(nc2c1-c1ccccc1)CCCC3 | inactive
O=C(Nc1nc2ccccc2[nH]1)c1cccc([N+](=O)[O-])c1 | inactive
Cc1cc(C)n2[nH]c(=O)c(N=Nc3cccc(C(F)(F)F)c3)c2n1 | inactive
CCOC(=O)c1ccc(-c2ccc(C(=O)Nc3cccnc3)o2)cc1 | inactive
Cc1cccc(C)c1NC(=O)COC(=O)CCc1c[nH]c2ccccc12 | inactive
O=C(COc1ccc(-c2ccccc2)cc1)Nc1cccnc1 | inactive
O=C(COc1ccc(Nc2ccccc2)cc1)OCC(=O)N1CCCCC1 | inactive
CCn1nnc(NC(=O)c2sc3ccccc3c2Cl)n1 | inactive
O=C(Nc1nccs1)c1sc2ccccc2c1Cl | inactive
CCCc1ccc(OCc2ccc(C(=O)N/N=C/c3cccnc3)o2)cc1 | inactive
O=C(Nc1ccc(Cl)c(Cl)c1)O/N=C/c1ccncc1 | inactive
CC(C)(C)/C(O)=C/c1nc2ccccc2oc1=O | inactive
O=C(COc1ccccc1)NNc1nc2ccccc2s1 | inactive
O=C(N/N=C/c1cc([N+](=O)[O-])ccc1O)C1CCCCC1 | inactive
Cc1ccc(-c2ccc(/C=N/NC(=O)CN3CCCC3)o2)cc1Cl | inactive
Nc1ccc2nc3c(c(Cl)c2c1)CCCC3 | inactive
CCOC(=O)c1cnc(Nc2nc3ccccc3o2)nc1CSC(=S)N1CCCCC1 | inactive
Oc1ccccc1/C=N/Nc1nc2ccccc2o1 | inactive
O=C(OCCCOC(=O)c1ccc([N+](=O)[O-])o1)c1ccc([N+](=O)[O-])o1 | inactive
Cc1ccc2oc(=O)c3cc(C(=O)NCCCN4CCCCCC4)sc3c2c1 | inactive
COc1cccc(/C=C2\SC(=S)N(CCC(=O)N3CCCCC3)C2=O)c1 | inactive
CN1C(=O)/C(=C/c2cccc(Cl)c2)Sc2ccc(C(=O)N3CCCC3)cc21 | inactive

Structure (SMILES) | outcome
O=C1Nc2cc(C(=O)NCCCN3CCOCC3)ccc2S/C1=C/c1cccc(Cl)c1 | inactive
Cc1ccc(/C=N/NC(=O)C2COc3ccccc3O2)s1 (stereo not drawn) | inactive
Cc1ccnc(NC(=O)c2cc3ccccc3o2)c1 | inactive
CC(C)(C)C(=O)/C=C/Nc1ccccc1O | inactive
O=C(OCC(=O)N1CCN(c2ccccc2)CC1)c1ccc(Cl)cc1[N+](=O)[O-] | inactive
COc1cc(NCCC(=O)c2cccs2)c(OC)cc1Cl | inactive
COC(=O)C1=C(N)OC2=C(C(=O)CC(C)(C)C2)C1c1cccnc1 (stereo not drawn) | inactive
CCOC(=O)CNC(=O)CNC(=O)c1nn(-c2ccc(OC)c(Cl)c2)c(=O)c2ccccc12 | inactive
Cc1cc(Cl)cc(C)c1OCCCCn1ccnc1 | inactive
Cc1cccnc1NC(=O)c1c(O)c2ccccc2n(C)c1=O | inactive
C=CCn1c(=O)c(C(=O)Nc2cccnc2)c(O)c2ccccc21 | inactive
CCCCn1c(=O)c(C(=O)Nc2nnc(C(C)C)s2)c(O)c2ccccc21 | inactive
CCn1c(=O)c(C(=O)Nc2ncccc2C)c(O)c2ccccc21 | inactive
CCCCCCn1c(=O)c(C(=O)Nc2nnc(C)s2)c(O)c2ccccc21 | inactive
CCCCn1c(=O)c(C(=O)Nc2ncccc2C)c(O)c2ccccc21 | inactive
Cc1cccc(NCc2ccc([N+](=O)[O-])s2)c1 | inactive
c1coc(CNc2nc(N3CCCCC3)nc3ccccc23)c1 | inactive
Cc1ccc(NC(=O)COC(=O)C2=COCCO2)c([N+](=O)[O-])c1 | inactive
Cn1c(NC(=O)c2ccccc2)nc2ccccc21 | inactive
COc1ccc2c(c1)sc(=N)n2C | inactive
Cc1ccc2c(c1)c(C1=c3ccccc3=NC1=O)c(O)n2C | inactive
COc1ccc(COc2cccc(C=O)c2)cc1 | inactive

Source: PubChem BioAssay AID489018 (Southern Research Specialized Biocontainment Screening …, 2010)
